Records with an inconclusive call do not appear. Entries that show only a call come without a potency. A number with no mark means an inactive call. Activity calls are given as the source filed them. Calls come from the whole dose curve; as a rule, active = well fitted curve in the direction sought with a large enough effect; inconclusive = small, poorly fitted or top-dose-only effect, or another doubt; inactive = no such curve, though single readings can be large; an effect the other way counts as inactive or inconclusive.
Legend:
[1] = qHTS of pediatric cancer cell lines to identify multiple opportunities for drug repurposing: Primary screen for A673 cells (AID 1347092); note: nearly all actives have a fitted effect of over 45% in size; note: potency is the fitted concentration of half-maximal effect
Outline: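 A673 cells (500-1,000 cells/well in growth media) were pre-incubated 5 h at 37 degrees C, then exposed to compounds for 48 h. Viability was read as CellTiter-Glo luminescence; concentration-response curves came directly from the primary screen.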

[2] = qHTS of pediatric cancer cell lines to identify multiple opportunities for drug repurposing: Primary screen for SK-N-MC cells (AID 1347093); note: potency is the fitted concentration of half-maximal effect
Outline: (§1)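 Metabolically active cells were quantified by ATP-dependent luminescence (CellTiter-Glo, 15 min at room temperature) following 48 h treatment. Cells had been plated at 500-1,000 per well and settled for 5 h beforehand.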

[3] = qHTS of pediatric cancer cell lines to identify multiple opportunities for drug repurposing: Primary screen for BT-37 cells (AID 1347094); note: potency is the fitted concentration of half-maximal effect
Outline: (§2)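 Phenotypic viability qHTS, 48 h compound exposure, CellTiter-Glo luminescence read-out; multi-concentration dosing so that potency and efficacy derive directly from the primary screen's curves.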

[4] = qHTS of pediatric cancer cell lines to identify multiple opportunities for drug repurposing: Primary screen for NB-EBc1 cells (AID 1347095); note: potency is the fitted concentration of half-maximal effect
Outline: as §2

[5] = qHTS of pediatric cancer cell lines to identify multiple opportunities for drug repurposing: Primary screen for U-2 OS cells (AID 1347096); note: nearly all actives have a fitted effect of over 50% in size; note: potency is the fitted concentration of half-maximal effect
Outline: (§3)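 Cells (500-1,000/well) in growth media were settled 5 h at 37 degrees C, then given compounds for 48 h. Viability was read as CellTiter-Glo luminescence. Primary runs used MIPE at 11 points (0.78 nM-46 µM) and NPC at 8 points (0.59 nM-46 µM); follow-ups used 11 points.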

[6] = qHTS of pediatric cancer cell lines to identify multiple opportunities for drug repurposing: Primary screen for Saos-2 cells (AID 1347097); note: nearly all actives have a fitted effect of over 40% in size; note: potency is the fitted concentration of half-maximal effect
Outline: as §2

[7] = qHTS of pediatric cancer cell lines to identify multiple opportunities for drug repurposing: Primary screen for SK-N-SH cells (AID 1347098); note: nearly all actives have a fitted effect of over 65% in size; note: potency is the fitted concentration of half-maximal effect
Outline: (§4)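 Cells (500-1,000/well) rested 5 h, then received compounds for 48 h; metabolically active cells were measured by CellTiter-Glo luminescence. Final concentrations spanned up to 46 µM (MIPE, 11-point) or 0.59 nM-46 µM (NPC, 8-point) in primary screens, 11-point in follow-ups.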

[8] = qHTS of pediatric cancer cell lines to identify multiple opportunities for drug repurposing: Primary screen for NB1643 cells (AID 1347099); note: nearly all actives have a fitted effect of over 50% in size; note: potency is the fitted concentration of half-maximal effect
Outline: as §2

[9] = qHTS of pediatric cancer cell lines to identify multiple opportunities for drug repurposing: Primary screen for LAN-5 cells (AID 1347100); note: potency is the fitted concentration of half-maximal effect
Outline: as §3

[10] = qHTS of pediatric cancer cell lines to identify multiple opportunities for drug repurposing: Primary screen for Rh18 cells (AID 1347102); note: nearly all actives have a fitted effect of over 65% in size; note: potency is the fitted concentration of half-maximal effect
Outline: as §3

[11] = qHTS of pediatric cancer cell lines to identify multiple opportunities for drug repurposing: Primary screen for OHS-50 cells (AID 1347103); note: nearly all actives have a fitted effect of over 40% in size; note: potency is the fitted concentration of half-maximal effect
Outline: as §4

[12] = qHTS of pediatric cancer cell lines to identify multiple opportunities for drug repurposing: Primary screen for RD cells (AID 1347104); note: nearly all actives have a fitted effect of over 55% in size; note: potency is the fitted concentration of half-maximal effect
Outline: as §2

[13] = qHTS of pediatric cancer cell lines to identify multiple opportunities for drug repurposing: Primary screen for MG 63 (6-TG R) cells (AID 1347105); note: nearly all actives have a fitted effect of over 50% in size; note: potency is the fitted concentration of half-maximal effect
Outline: as §2

[14] = qHTS of pediatric cancer cell lines to identify multiple opportunities for drug repurposing: Primary screen for control Hh wild type fibroblast cells (AID 1347106); note: nearly all actives have a fitted effect of over 55% in size; note: potency is the fitted concentration of half-maximal effect
Outline: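 Viability after 48 h compound treatment at 37C, 500-1,000 cells/well, read as ATP luminescence with CellTiter-Glo. Primary screens used 11-point (MIPE, 0.78 nM-46 µM) or 8-point (NPC, 0.59 nM-46 µM) final concentrations; follow-up screens used 11-point dilutions.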

[15] = qHTS of pediatric cancer cell lines to identify multiple opportunities for drug repurposing: Primary screen for Rh30 cells (AID 1347107); note: series mostly up to about 46 µM; nearly all actives have a fitted effect of over 75% in size
Outline: as §3

[16] = qHTS of pediatric cancer cell lines to identify multiple opportunities for drug repurposing: Primary screen for Rh41 cells (AID 1347108); note: nearly all actives have a fitted effect of over 70% in size; note: potency is the fitted concentration of half-maximal effect
Outline: as §2

[17] = qHTS of pediatric cancer cell lines to identify multiple opportunities for drug repurposing: Confirmatory screen for NB1643 cells (AID 1347109); note: nearly all actives have a fitted effect of over 45% in size; note: potency is the fitted concentration of half-maximal effect
Outline: as §3

[18] = qHTS of pediatric cancer cell lines to identify multiple opportunities for drug repurposing: Confirmatory screen for A673 cells (AID 1347110); note: nearly all actives have a fitted effect of over 65% in size; note: potency is the fitted concentration of half-maximal effect
Outline: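 A673 cells seeded at 500-1,000 cells/well, rested 5 h, then dosed; primary MIPE 11-point (0.78 nM to 46 µM), NPC (0.59 nM to 46 µM); confirmatory 11-point. CellTiter-Glo luminescence after 48 h.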

[19] = qHTS of pediatric cancer cell lines to identify multiple opportunities for drug repurposing: Confirmatory screen for SK-N-MC cells (AID 1347111);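 note: potency is the fitted concentration of half-maximal effect; cells exposed to compound for 48 h before the readout; nearly all actives have a fitted effect of over 70% in size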
Outline: as §1

[20] = qHTS of pediatric cancer cell lines to identify multiple opportunities for drug repurposing: Primary screen for BT-12 cells (AID 1347101); note: nearly all actives have a fitted effect of over 25% in size
Outline: as §4

Structure (SMILES)	Potency [1]	Potency [2]	Potency [3]	Potency [4]	Potency [5]	Potency [6]	Potency [7]	Potency [8]	Potency [9]	Potency [10]	Potency [11]	Potency [12]	Potency [13]	Potency [14]	Potency [15]	Potency [16]	Potency [17]	Potency [18]	Potency [19]	Potency [20]
COc1cccc(OC)c1C(=O)N[C@@H]1C(=O)N2[C@@H]1SC(C)(C)[C@@H]2C(=O)O	inactive	inactive	inactive	inactive	inactive	inactive	inactive	inactive	inactive	inactive	inactive	inactive	inactive	inactive	inactive	inactive				
CN(C)C(=S)SC(=S)N(C)C	668 nM (active)	1 nM (active)	24600 nM (active)	10600 nM (active)	1680 nM (active)	1060 nM (active)	1940 nM (active)	2990 nM (active)	1330 nM (active)	1880 nM (active)	8710 nM (active)	944 nM (active)	4220 nM (active)	1190 nM (active)		944 nM (active)	9270 nM (active)	2610 nM (active)	2930 nM (active)	
COc1c2occc2c(OC)c2c(=O)cc(C)oc12	inactive	inactive	inactive	inactive	inactive	inactive	inactive	inactive	inactive	inactive	inactive	inactive	inactive	inactive	inactive	inactive				
CO/N=C1\CN(c2nc3c(cc2F)c(=O)c(C(=O)O)cn3C2CC2)CC1CN (stereo not drawn)	inactive	inactive	inactive	inactive	inactive	inactive	inactive	inactive	inactive	inactive	inactive	inactive	inactive		inactive	inactive				
O=C1c2ccccc2C(=O)C1c1ccccc1	inactive	inactive	inactive	inactive	inactive	inactive	inactive	inactive	inactive	inactive	inactive	inactive	inactive	inactive	inactive	inactive				
CN1[C@@H]2CC[C@H]1CC(OC(=O)c1c[nH]c3ccccc13)C2 (stereo partly drawn)	inactive	inactive	inactive	inactive	inactive	inactive		inactive	inactive	inactive	inactive	inactive	inactive	inactive	inactive	inactive				inactive
NCCCC[C@H](N[C@@H](CCc1ccccc1)C(=O)O)C(=O)N1CCC[C@H]1C(=O)O	inactive	inactive	inactive	inactive	inactive	inactive	inactive	inactive	inactive	inactive	inactive	inactive	inactive	inactive	inactive	inactive				
COC(=O)CCc1ccc(OCC(O)CNC(C)C)cc1 (stereo not drawn)	inactive	inactive	inactive	inactive	inactive	inactive	inactive	inactive	inactive	inactive	inactive	inactive	inactive		inactive	inactive				
COCc1c(C(C)C)nc(C(C)C)c(/C=C/[C@@H](O)C[C@@H](O)CC(=O)O)c1-c1ccc(F)cc1	668 nM (active)	1190 nM (active)	2190 nM (active)	1680 nM (active)	841 nM (active)	106 nM (active)	433 nM (active)	1500 nM (active)	3760 nM (active)	473 nM (active)	309 nM (active)	1680 nM (active)	84.1 nM (active)		inactive			414 nM (active)	2930 nM (active)	
C[C@@H]1C[C@H]2[C@@H]3C[C@H](F)C4=CC(=O)C(Cl)=C[C@]4(C)[C@@]3(F)[C@@H](O)C[C@]2(C)[C@@]1(O)C(=O)CO	inactive	inactive	inactive	inactive	inactive	inactive	inactive	inactive	inactive	inactive		inactive	inactive	inactive	inactive	inactive		inactive		
O=C(O)CCCCC(=O)O	inactive	inactive	inactive	inactive	inactive	inactive	inactive	inactive	inactive	inactive	inactive	inactive	inactive	inactive	inactive	inactive				
CNC(=O)CN(CCN(CCN(CC(=O)[O-])CC(=O)NC)CC(=O)[O-])CC(=O)[O-].O.[Gd+3]	inactive	inactive	inactive	inactive	inactive	inactive	inactive	inactive	inactive	inactive	inactive	inactive	inactive		inactive	inactive				
CC(=O)CC(c1ccc([N+](=O)[O-])cc1)c1c(O)c2ccccc2oc1=O (stereo not drawn)	inactive	inactive	inactive	inactive	inactive	inactive	inactive	inactive	inactive	inactive		inactive	inactive	inactive	inactive	inactive				
CC(=O)OCC(=O)[C@@]1(OC(C)=O)[C@@H](C)C[C@H]2[C@@H]3C[C@H](F)C4=CC(=O)C=C[C@]4(C)[C@@]3(F)[C@@H](O)C[C@@]21C	inactive	inactive	inactive	inactive	inactive	inactive	inactive		inactive	inactive	inactive	inactive	inactive		inactive	inactive	inactive	inactive		inactive
